About 79,000 compounds went through this panel and 15% of them were active in at least one assay; those are over-represented in the sample as a whole. The source made the active and inactive calls. Rule as the data show it: active = growth inhibition above about 70%; inactive = the rest.
Columns and labels:
[1] = NCI Yeast Anticancer Drug Screen. Data for the rad50 strain (AID 155);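 also: 0% = growth of vehicle-only cultures of the same strain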; conditions: S. cerevisiae rad50 strain growth inhibition, stronger effect = higher value
Summary of the method: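 Vehicle-treated cultures provide the reference for the growth inhibition reported for compound-exposed, repair-deficient yeast.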

[2] = NCI Yeast Anticancer Drug Screen. Data for the mec2-1 strain (AID 157); conditions: S. cerevisiae mec2-1 strain, stronger effect = higher value
Summary of the method: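 Strain: mec2-1 (DNA repair/cell cycle alteration). Compound exposure, then growth measured; inhibition expressed relative to vehicle.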

[3] = NCI Yeast Anticancer Drug Screen. Data for the sgs1 mgt1 strain (AID 161);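 also: 0% = growth of cultures given vehicle only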; conditions: S. cerevisiae sgs1 mgt1 strain, stronger effect = higher value
Summary of the method: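 Inhibition of yeast growth, normalised to vehicle-treated controls, is reported for a strain bearing genetic alterations in DNA damage repair.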

[4] = NCI Yeast Anticancer Drug Screen. Data for the cln2 rad14 strain (AID 165);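 also: 0% = growth equal to vehicle treated cultures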; conditions: S. cerevisiae cln2 rad14 strain, stronger effect = higher value
Summary of the method: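 Compounds are applied to the cln2 rad14 yeast strain, and growth is then compared with that of vehicle-treated cultures to give inhibition.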

[5] = NCI Yeast Anticancer Drug Screen. Data for the bub3 strain (AID 167); conditions: S. cerevisiae bub3 mutant strain, stronger effect = higher value
Summary of the method: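 Mutant yeast screening strain plus compound; vehicle-treated cultures serve as the 0% inhibition reference.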

[6] = NCI Yeast Anticancer Drug Screen. Data for the mlh1 rad18 strain (AID 175); conditions: S. cerevisiae mlh1 rad18 strain growth inhibition, stronger effect = higher value
Summary of the method: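 Read-out is yeast growth inhibition, calculated against vehicle-only controls. The compound was applied to a strain engineered with DNA damage repair alterations.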

[7] = at 5.0 µM (retest, dose inferred, filed as 0.5)
[8] = at 50.0 µM (retest, dose inferred, filed as 5.0)

Measured: growth inhibition

COC(=O)c1nnn(-c2cc(Cl)ccc2Cl)c1C(=O)c1ccc(Cl)c(Cl)c1
active: [1]; [8] 98% | [1]; at 50.0 µM 98.8% | [2]; [8] 98% | [2]; at 50.0 µM 96.8% | [3]; [8] 98% | [3]; at 50.0 µM 99% | [4]; [8] 97% | [4]; at 50.0 µM 95.5% | [5]; [8] 99% | [5]; at 50.0 µM 95.3% | [6]; [8] 99% | [6]; at 50.0 µM 99%
inactive: [1]; [7] 12% | [2]; [7] 4% | [3]; [7] 14% | [4]; [7] 6% | [5]; [7] 18% | [6]; [7] 17%

O=[N+]([O-])c1ccc(N2N=NC(CN3CCOCC3)C2N2CCOCC2)cc1 (configuration not stated)
inactive: [1]; [7] 5% | [1]; [8] 42% | [2]; [7] 0% | [2]; [8] 23% | [2]; at 50.0 µM 47.3% | [3]; [7] 1% | [3]; [8] 56% | [3]; at 50.0 µM 47.5% | [4]; [7] 0% | [4]; [8] 28% | [4]; at 50.0 µM 24.5% | [5]; [7] 2% | [5]; [8] 32% | [5]; at 50.0 µM 7.85% | [6]; [7] 3% | [6]; [8] 47% | [6]; at 50.0 µM 60.1%
active: [1]; at 50.0 µM 77.5%

O=C(O)C1(Cc2ccc3c(c2)CCC3)Cc2ccccc2C1
active: [1]; at 50.0 µM 90.3% | [2]; at 50.0 µM 91.9% | [3]; at 50.0 µM 88.5% | [4]; at 50.0 µM 89% | [5]; at 50.0 µM 90% | [6]; at 50.0 µM 86.8%
inactive: [1]; [7] 18% | [1]; [8] 18% | [2]; [7] -7% | [2]; [8] -7% | [3]; [7] 15% | [3]; [8] 15% | [4]; [7] 5% | [4]; [8] 5% | [5]; [7] -6% | [5]; [8] -6% | [6]; [7] 3% | [6]; [8] 3%

CC1CCC2(CC1)NC1=C(CC(C)CC1)C1=C2CC(C)CC1 (configuration not stated)
active: [1]; [8] 87% | [2]; [8] 85% | [6]; [8] 89%
inactive: [1]; [7] 46% | [1]; at 50.0 µM 3.8% | [2]; [7] 28% | [2]; at 50.0 µM -29.6% | [3]; [7] -1% | [3]; [8] 27% | [3]; at 50.0 µM -21.9% | [4]; [7] 14% | [4]; [8] 26% | [4]; at 50.0 µM 13.2% | [5]; [7] -16% | [5]; [8] 17% | [5]; at 50.0 µM -4.4% | [6]; [7] 32% | [6]; at 50.0 µM 10.4%

Source: PubChem BioAssay (NCI)
